Source: PubChem BioAssay (National Center for Advancing Translational Sciences (NCATS))
ELG1 DNA repair = blocks ELG1-dependent DNA repair in HEK293T cells; AID 504467; Potency, µM (top dose mostly 46.1 µM), for inactives: at the highest dose activity change, negative = inhibition, hits mostly inhibitors; HEK293T ELG1-luciferase reporter, luminescence, 16 h; DNA damage induced by 5-fluorouridine; actives 2.3% (n = 330,000); also: % is scaled to controls: 0 for no effect and ±100 for the full control effect; nearly all actives have a fitted effect of over 55% in size
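Quantitative HTS, concentration-response format. 2,000 cells/well co-treated with 5-fluorouridine and compound, 16 hr in 5% CO2 at 37 °C; ONE-Glo luminescence read after 30 min.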
A549 viability = kills or reduces viability of A549 cells in Nrf2 counter-screen | Potency, µM (titrated, usually from 46 µM), inactives show at the highest dose activity change, negative = cytotoxicity, most hits filed as inhibitors | actives 0.16% (n = 390,000) | A549 ARE-Fluc cells, CellTiter-Fluor viability, 18-24 h | AID 504648; also: % is scaled to controls: 0 for no effect and ±100 for the full control effect
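A549 ARE_Fluc cells in 5% FBS OPTI-MEM were exposed to compounds in concentration-response for 18-24 h at 37 deg C. Viability was read by CellTiter-Fluor fluorescence (Ex 405/Em 525) after 30 min, before the luciferase read.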
Nrf2 ARE act = Nrf2 pathway activation; AREc32 ARE-luciferase reporter (MCF7-derived line), luminescence, 24 h; Potency, µM (series often up to 46.1 µM), for inactives: at the highest dose activation, hits mostly activators; actives 0.31% (n = 410,000); AID 624171; also: % of control where 0% means no effect; nearly all actives have a fitted effect of over 65% in size
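For detection, Steady-Glo was added and plates sat 30 min at RT; before that, AREc32_Fluc cells grown overnight in OPTI-MEM/5% FBS had been treated with 23 nL compound for 24 hr at 37 deg C.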
Nrf2 block = Nrf2 pathway inhibition. A549 ARE-Fluc reporter, luciferase luminescence, 18-24 h. Potency, µM (top dose mostly 46 µM), inactives show at the highest dose activity change, negative = inhibition, usual class: inhibitors. actives 2.1% (n = 360,000). AID 504444; also: % is scaled to controls: 0 for no effect and ±100 for the full control effect; nearly all actives have a fitted effect of over 60% in size
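Two sequential reads on A549 ARE_Fluc cells exposed to compound for 18-24 h: a CellTiter-Fluor fluorescence read for viability, then a luciferase luminescence read for Nrf2/ARE activity.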
* hit, by the source's call; ? = inconclusive; nt = no result shown; ! = not confirmed by another sample; [ ] = another dose, or the depositor's remark. In the library only some 3.7% were active in any assay of this set; here they are far more common. Calls follow the shape of the dose curve; as a rule, active = well fitted curve in the direction sought with a large enough effect; inconclusive = small, poorly fitted or top-dose-only effect, or another doubt; inactive = no such curve, though single readings can be large; an effect the other way counts as inactive or inconclusive. Potency is read from the fitted curve at half-maximal effect.

SMILES	ELG1 DNA repair	A549 viability	Nrf2 ARE act	Nrf2 block
COc1ccc(-c2csc3nc(-c4cccnc4)nc(N4CCC(C(N)=O)CC4)c23)cc1OC	-13.2%	5.1%	10.9%	-16.2%
CCCc1ccc(C2C3=C(CC(C)(C)CC3=O)NC3=C2C(=O)c2ccccc23)cc1 (stereo not drawn)	-10.9%	?	0.4%	8.2µM*
Cc1cccc(-n2c(SCC(=O)c3ccccc3)nnc2-c2ccc(Br)cc2)c1	nt	?	0.4%	nt
CCOc1ccc(S(=O)(=O)NCCC(=O)OCC(=O)Nc2cc(C)on2)cc1	?	0.3%	0.1%	1.6%
CCOc1ccccc1CNC(=O)c1nc(-c2ccc(Cl)cc2)n2c1CCCCC2	nt	-10.3%	2.9%	23.1µM*
COc1ccc(C2C(C(=O)N3CCN(c4ccccc4)CC3)c3ccccc3C(=O)N2C)cc1OC (stereo not drawn)	7.6%	-7.7%	0.3%	0.4%
COCCN1C(=O)COc2ccccc2C1C(=O)NC1CCCC1 (stereo not drawn)	nt	nt	0.0%	nt
CC(C)(C)OC(=O)NC(Cc1ccccc1)C(=O)NC1COC2CC(n3ccc(=O)[nH]c3=O)OC12 (stereo not drawn)	nt	-2.7%	nt	18.7%
CCN(CC)C(=O)COC(=O)c1cc(-c2ccc(OC)cc2)nc2ccccc12	?	-22.5%	3.0%	23.1µM*
Cc1nc2scc(-c3ccccc3)c2c(=O)n1N=C1C=CC(=O)C=C1	?	-9.7%	10µM*	-12.7%
O=C(COc1ccccc1[N+](=O)[O-])NNC(=O)Nc1cccc2ccccc12	?	-4.1%	14.1µM*	?
Cc1c(NN=C(C#N)C#N)c(=O)n(-c2ccccc2)n1C	5.8µM*	-12.5%	4.0%	-3.1%
O=C(NC(=S)Nc1cccc(Cl)c1N1CCCCC1)c1cccs1	-0.4%	?	7.8%	nt
CCOC(=O)CN(Cc1ccccc1)C(C(=O)NC1CCCCC1)c1ccccc1 (stereo not drawn)	nt	11.6µM*	-0.6%	4.61µM*
CCOc1ccc(NC(=O)CSc2nnc3c(C)cc4ccccc4n23)cc1	nt	-1.5%	0.7%	3.3%
Cc1c(Cl)cccc1-n1ncc(C(=O)N2CCc3ccccc3C2)c1C1CCN(C(=O)OC(C)(C)C)CC1	nt	-16.6%	0.5%	?
CC(=O)OCc1cnc(C)c2oc(=O)c(C(=O)Nc3ccc(F)cc3C)cc12	nt	3.7%	-0.6%	nt
O=C(C1CCCN(S(=O)(=O)c2ccc(Br)cc2)C1)N1CCOCC1 (stereo not drawn)	-1.0%	4.8%	-0.4%	-7.6%
COc1ccc(CNC(=O)C2CCN(C(=O)c3ccc(-n4ccc5ccccc54)s3)CC2)cc1	nt	-25.1%	2.5%	20.6µM*
COc1ccccc1N1CCN(S(=O)(=O)c2ccc3nc(-c4ccccc4)[nH]c3c2)CC1	?	-11.9%	3.0%	23.1µM*
CCOc1ccc(N2C(=O)CC(N3CCN(c4ccc([N+](=O)[O-])cc4)CC3)C2=O)cc1 (stereo not drawn)	5.5%	-16.7%	0.4%	-19.8%
CCOc1ccc(OCC)c(NC(=O)CSc2nc3c(c(=O)n(C)c(=O)n3C)n2C)c1	3.9%	nt	nt	nt
O=[N+]([O-])c1cccc(-c2nc3ccc([N+](=O)[O-])cc3[nH]2)c1	-19.1%	0.4%	7.1%	-23.5%
CCc1nn2c(=O)cc(-c3ccncc3)nc2s1	nt	4.7%	nt	-29.1%
Cc1cc(C(C)(C)C)cc(C)c1S(=O)(=O)N1CC(=O)Nc2ccccc21	7.0%	0.8%	-0.9%	-17.0%
SMILES	ELG1 DNA repair	A549 viability	Nrf2 ARE act	Nrf2 block
O=C1c2ccccc2C(c2nnnn2-c2ccc3c(c2)OCCO3)N1CCCN1CCOCC1 (stereo not drawn)	nt	nt	0.1%	nt
CC(=O)N1CCCc2cc(S(=O)(=O)N3CCCC(C(=O)NCc4ccc(C)cc4)C3)ccc21 (stereo not drawn)	-12.7%	-5.3%	1.9%	5.8µM*
COc1ncnc2c1ncn2CCCN(CCCc1ccccc1)CCCn1cnc2c(OC)ncnc21	nt	nt	0.8%	nt
CCN(Cc1ccccc1)S(=O)(=O)c1cc(C(=O)NCC2CCCCC2)ccc1OC	23.1µM*	-21.5%	0.0%	11.6µM*
Cc1ccc(NC(=O)CCCCCN2C(=O)[C@@H]3Cc4ccccc4CN3C2=O)c(Cl)c1	?	-20.8%	0.1%	23.1µM*
CCOc1ccc2[nH]cc(S(=O)(=O)c3ccc(C)cc3)c(=O)c2c1	16.4µM*	0.4%	0.1%	-25.1%
COCC1CCN(Cc2nc(-c3ccc4c(c3)OCO4)no2)C1 (stereo not drawn)	?	0.2%	2.1%	?
CCCN(CC(=O)Nc1cc(Cl)ccc1Cl)C(=O)/C=C/c1ccco1	-19.3%	1.5%	11.2µM*	-18.9%
Cc1nc(C)c(-c2ccc(SCC(=O)Nc3ccc(F)cc3F)nn2)s1	18.3µM*	-25.2%	-0.5%	20.6µM*
